Results on 22 molecules are retold here after PubChem BioAssay AID1986 (Sanford-Burnham Center for Chemical Genomics, 2009).

Hit rate of the full screen: of about 290,000 compounds, about 890 (0.31%) were called active. Rule as the data show it: active = inhibition mostly above about 52% (no sharp cut-off); inactive = mostly below about 76%. Only a selection was taken, and actives are over-represented in it overall.

Usually inhibition stands for the relative decrease from the control value, in per cent.

A short description of the assay: cell-free HIV fusion peptide-binding blockers – biochemical, uHTS, fluorescence dequenching, primary screen (AID 1986). Conditions: 30 min, stronger effect = higher value.
[1] abbreviates: measured here: repeat confirmation average inhibition, at 18.6 µM.

As for `Cc1cccc(NC(=O)CN2C(=O)CCS(=O)(=O)c3ccccc32)c1C`, the inhibition (at 20 µM) was 0% (inactive).

Turning to `COc1cc(OC)c(/C=N/n2c(C)nnc2C)c(OC)c1`, the inhibition (at 20 µM) was -1.2% (inactive).

Take `COc1cc([N+](=O)[O-])ccc1NC(=O)N1CCCCCC1`: the inhibition (at 20 µM) is -0.4% (inactive).

Consider `CC(=O)OCCNc1cc(N2CCN(C)CC2)c2noc3c2c1C(=O)c1ccccc1-3`, for which, where the note is “at 20 µM”, the inhibition is -2% (inactive).

With `CCOc1cc(/C=C2/C(=O)ON=C2C)cc(Br)c1O`, the inhibition is 57.8% (active) (at 20 µM) and 51.8% under setting [1].

On to `CC(=O)Nc1ccc(NS(=O)(=O)c2cc([N+](=O)[O-])ccc2C)cc1`, for which the inhibition (at 20 µM) was 0.5% (inactive).

Regarding `Cc1ccc(CN2CCC(n3nccc3NC(=O)C3CCOC3)CC2)cc1C` (centres undefined), the inhibition (at 20 µM) was -0.8% (inactive).

For `O=C(CN1CCN(c2ccccc2F)CC1)c1c[nH]c2ccc(F)cc12`, under “at 20 µM”, the inhibition is 4% (inactive).

Turning to `Cn1nc(-c2ccccc2)c(/C=N/O)c1Cl`, the inhibition (at 20 µM) is -1.8% (inactive).

In the case of `Cc1cc(CSc2ccccc2)ccc1NC(=O)c1ccc(Cl)c([N+](=O)[O-])c1`, under “at 20 µM”, the inhibition was 1.8% (inactive).

Regarding `Cc1nc(=O)c(-c2ccccc2)c(C)n1CCCCCC(=O)O`, the inhibition (at 20 µM) is -2.3% (inactive).

Consider `COc1ccc(CNC(=O)Cn2nc(C(F)(F)F)cc2C)cc1`, for which, under “at 20 µM”, the inhibition was -0.1% (inactive).

For `COC(=O)c1cc(N2CCN(C)CC2)nc2ccccc12`, for the setting “at 20 µM”, the inhibition is 114% (active).

For the molecule `CCOc1ccc(/C=C/C2=Cc3c(sc(NC(=O)CSc4n[nH]c(N)n4)c3C#N)C(C)(C)C2)cc1`, the inhibition (at 20 µM) is 62.3% (active).

On to `Nc1c(C(=O)NC2CC2)sc2nc3c(c(-c4ccco4)c12)CC/C3=C/c1ccco1`, for which the inhibition (at 20 µM) is 64.6% (inactive) and the inhibition under setting [1] was found to be 21.7%.

Consider `CCOC(=O)C(C)c1nc2ccccc2[nH]c1=O` (centres undefined), for which the inhibition (at 20 µM) was -0.4% (inactive).

`COc1cccc(NC(=O)N(C2CCCCC2)C(C)c2cccs2)c1` (centres undefined): for the setting “at 20 µM”, the inhibition is -4.1% (inactive).

With `O=C1OC(c2ccc(F)cc2)=C/C1=C\c1ccc([N+](=O)[O-])o1`, the inhibition (at 20 µM) is 77.6% (active).

Regarding `O=C(O)c1cc(-c2ccc(/C=C3/SC(=S)N(Cc4ccccc4)C3=O)o2)ccc1Cl`, under “at 20 µM”, the inhibition is 58.1% (active).

Turning to `COc1ccc(CN2C(=O)Cc3c2nc(N)c2c(N)nc(N4CCCCC4)c(C#N)c32)cc1`, under “at 20 µM”, the inhibition was 23.9% (inactive).

In the case of `Cc1ccccc1NC(=O)CN1C(=O)S/C(=C\c2cccn2-c2cccc(C(=O)O)c2)C1=O`, where the note is “at 20 µM”, the inhibition was -1.1% (inactive).

As for `CCN(CC(=O)Nc1c(F)cccc1F)C(=O)c1ccccc1F`, the inhibition (at 20 µM) was 0.4% (inactive).
